Data reported in PubChem BioAssay AID743343 (Broad Institute, 2014).
Potency and affinity values are given separately. Active and inactive are the calls of the source. How the calls were made is not given here.

These compounds were tested on Drosophila melanogaster bursicon receptor LGR2 (rickets) (assay: LGR2 antagonists, dose response, cell-based, HEK293, CRE-luciferase reporter, cherry pick, set 2 (AID 743343)). Conditions: bursicon-induced cAMP antagonist; series mostly up to 35 µM.

outcome, inactive:
COc1ccc2[nH]c3c(c2c1)CCN1C(=O)N([C@@H](C)C(=O)NCc2ccc(C)cc2)C(=O)[C@]31C
O=C(Nc1ccc(N2CCOCC2)c(S(=O)(=O)Nc2ccccc2Cl)c1)c1ccc(F)cc1
CC(C)N(C(=O)COC(=O)c1ccccc1C(=O)c1ccc(Cl)c([N+](=O)[O-])c1)C(C)C
COc1ccc2cc(C#N)c(Nc3cccc(F)c3)nc2c1
C[C@H]1CN([C@@H](C)CO)C(=O)c2cc(NC(=O)Nc3ccccc3)ccc2O[C@H]1CN(C)Cc1ccc(-c2ccccc2)cc1
Cc1noc(C)c1S(=O)(=O)Nc1cccc2c1O[C@H](CN(C)C(=O)Nc1ccc(F)cc1)[C@H](C)CN([C@H](C)CO)C2=O
O=C(Cc1ccncc1)NCC[C@H]1CC[C@H](NC(=O)C2CCCC2)[C@H](CO)O1
Cc1ccc(NC(=O)c2ncn(CC(=O)N3CCN(c4ccccn4)CC3)n2)cc1C
O=C(Cc1ccccc1Cl)Nc1cccnc1
C[C@@H]1CN([C@@H](C)CO)C(=O)c2cccc(NC(=O)Nc3ccc(C(F)(F)F)cc3)c2O[C@H]1CN(C)C(=O)Nc1cccc2ccccc12
CNCc1ccccc1Sc1ccc(O)c(O)c1
O=C(c1ccc(F)cc1)N1CC(=O)N2[C@@H](CO)[C@@H](c3ccc(C#CC4CCCC4)cc3)[C@@H]2C1
COc1cccc(-c2ccc(C3[C@@H]4CN(C(=O)C5CC5)C[C@H]3N4)cc2)c1 (some centres undefined)
Cc1ccc(S(=O)(=O)Nc2ccc3c(c2)CC(=O)N([C@H](C)CO)C[C@H](C)[C@H](CN(C)Cc2ccc(Cl)c(Cl)c2)O3)cc1
Cc1ccc(NC(=O)c2ncn(CC(=O)NCc3ccc4[nH]ccc4c3)n2)cc1C
CCOc1cccc2sc(Nc3nc4ccc(NC(C)=O)cc4s3)nc12
Cc1cc(Cl)ccc1OCCCC(=O)Nc1cc(S(=O)(=O)N2CCOCC2)ccc1N1CCOCC1
CCOC(=O)Nc1ccc(N2CCOCC2)c(S(=O)(=O)Nc2ccc(Cl)cc2)c1
O=C(O)CSc1cc(NS(=O)(=O)c2cccc([N+](=O)[O-])c2)c2ccccc2c1O
COc1cc(NC2CCCCC2O)c2nc(-c3ccc(Cl)cc3)ccc2c1 (centres undefined)
N#C[C@@H]1[C@H](c2ccc(C#CC3CCCCC3)cc2)[C@@H](CO)N1C(=O)c1cccc(F)c1
COc1ccc(CCNC(=O)C2CCN(S(=O)(=O)c3ccc(Cl)cc3)CC2)cc1OC
C[C@H](CO)N1C[C@H](C)[C@H](CN(C)C(=O)CN2CCOCC2)Oc2ncc(C#CCN(C)C)cc2C1=O
Cc1ccc2nc(NC(=O)CCCC(=O)O)sc2c1
COc1ccc2c3c([nH]c2c1)[C@H](CO)N(C(C)=O)CC31CCN(C(=O)CN2CCOCC2)CC1
CO[C@@H]1CN(C)C(=O)c2ccc(NC(=O)C3CC3)cc2OC[C@@H](C)NC[C@@H]1C
C[C@@H]1CN([C@H](C)CO)C(=O)CCCn2nncc2CO[C@H]1CN(C)C(=O)Nc1cccc2ccccc12
CC(C)(C)c1nc2ccc(Cl)cn2c1CC1CCCCC1
O=C(c1ccc2c(c1)OCCO2)C1CCN(S(=O)(=O)c2ccc(F)cc2)CC1
COc1ccccc1CCn1cnc(-c2ccccc2OC)c1C(C)C
CC1(c2ccccc2Cl)NC(=O)N(CC(=O)N2CCc3ccccc32)C1=O (centres undefined)
CO[C@H]1CN(C)C(=O)c2ccc(NC(=O)C3CC3)cc2OC[C@@H](C)N(C(=O)Cc2ccccn2)C[C@H]1C
COc1ccccc1CN(C)C[C@@H]1OCc2cnnn2CCCC(=O)N([C@H](C)CO)C[C@H]1C
Cn1nnnc1SCC(=O)N1CCN(C(=O)c2ccco2)CC1
O=C(CN1CCOc2ccccc21)NCc1ccc(F)cc1
C[C@@H]1CN([C@@H](C)CO)S(=O)(=O)c2ccc(C3=CCCC3)cc2O[C@H]1CN(C)C(=O)c1ccccc1
COc1ccc(-c2nc(N)n(C(=O)c3cccs3)n2)cc1
O=C(NCc1ccc(F)cc1)c1cc(C2CCCCN2S(=O)(=O)c2cccs2)on1 (centres undefined)
Cc1ccc(S(=O)(=O)N(C)C[C@H]2Oc3cc(Br)ccc3S(=O)(=O)N([C@H](C)CO)C[C@H]2C)cc1
